{"source": "PubChem BioAssay AID588342", "about": "(National Center for Advancing Translational Sciences (NCATS), 2011)", "note": "Hit rate of the full screen: of about 360,000 compounds, about 25,000 (6.9%) were called active. Where a call stands in place of a potency, no number is given. Another 9% or so got no clear call; they are omitted. Calls come from the whole dose curve; as a rule, active = well fitted inhibition curve with a large enough effect; inconclusive = small, poorly fitted or top-dose-only effect; inactive = flat fitted curve, though single readings scatter. Only a selection was taken, and actives are over-represented in it overall. Potency is the fitted concentration of half-maximal effect.", "data": [{"molecular_target": "Luciferin 4-monooxygenase (Photinus pyralis) (UniProt P08659)", "sequence (P08659 whole entry, looked up)": "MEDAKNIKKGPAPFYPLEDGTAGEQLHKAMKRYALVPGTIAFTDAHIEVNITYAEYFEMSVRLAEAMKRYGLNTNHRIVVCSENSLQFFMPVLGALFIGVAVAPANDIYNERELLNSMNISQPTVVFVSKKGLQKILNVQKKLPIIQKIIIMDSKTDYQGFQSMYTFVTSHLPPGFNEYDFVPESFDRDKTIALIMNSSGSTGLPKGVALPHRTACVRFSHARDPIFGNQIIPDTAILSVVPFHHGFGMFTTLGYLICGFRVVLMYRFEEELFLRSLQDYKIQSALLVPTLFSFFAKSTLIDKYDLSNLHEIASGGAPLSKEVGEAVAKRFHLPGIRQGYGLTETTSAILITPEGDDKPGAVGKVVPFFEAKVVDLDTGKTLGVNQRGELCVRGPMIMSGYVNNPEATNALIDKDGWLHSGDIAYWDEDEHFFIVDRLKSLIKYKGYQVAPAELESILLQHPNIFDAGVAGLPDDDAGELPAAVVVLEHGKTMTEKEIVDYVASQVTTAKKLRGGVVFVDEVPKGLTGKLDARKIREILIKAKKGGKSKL", "test": "qHTS profiling assay for firefly luciferase inhibitor/activator using purifed enzyme and Km concentrations of substrates (counterscreen for miR-21 project); note: nearly all actives have a fitted effect of over 55% in size", "conditions": "purified FLuc, luminescence inhibition; series mostly up to 57.5 µM", "how_it_was_run": "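Purified P. pyralis luciferase, 10 nM final, with Km-level 10 uM D-luciferin and 10 uM ATP in 50 mM Tris acetate pH 7.5, 10 mM Mg acetate, 0.01% Tween-20, 0.05% BSA; 6-point qHTS titration about 60 µM downward; luminescence read.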", "values": [{"smiles": "CN1CCN(c2oc(-c3ccc(COc4ccc(Cl)cc4)o3)nc2C#N)CC1", "Potency": "inactive"}, {"smiles": "Cc1ccc(CSc2nc3ccsc3c(=O)n2CCC(C)C)cc1", "Potency": "inactive"}, {"smiles": "O=C(Nc1ccccc1-c1ccccc1)c1cccs1", "Potency": "inactive"}, {"smiles": "COC(=O)[C@@H]1C[C@H]2CC[C@H](O)C[C@H]2N1Cc1ccc(N2CCN(C)CC2)cc1", "Potency": "inactive"}, {"smiles": "CN1CCN(C(CNC(=O)c2ccccc2F)c2ccc3c(c2)OCO3)CC1", "note": "(centres undefined)", "Potency": "inactive"}, {"smiles": "Cc1nc2ccc(C(=O)N3CCN(c4ccccc4)CC3)cc2s1", "Potency": "inactive"}, {"smiles": "CCOc1ccc(NC(=O)c2ccc(NC(=O)COC(=O)c3ccc(NC(=O)CC#N)cc3)cc2)cc1", "Potency": "inactive"}, {"smiles": "CCc1nc2cccnc2n1-c1ccc(CC(=O)Nc2c(C)cccc2C)cc1", "Potency": "inactive"}, {"smiles": "Cc1cc(C)c(C#N)c(SCc2ccccc2C(=O)O)n1", "Potency": "inactive"}, {"smiles": "CCCN1C(=O)C(Cc2nc3ccccc3c(=O)n2-c2ccccc2)c2cc(C)ccc21", "note": "(centres undefined)", "Potency": "inactive"}, {"smiles": "CCSc1nsc(NC(=O)Nc2cccc(C(C)=O)c2)n1", "Potency": "19 µM (active)"}, {"smiles": "NC(N)=N/N=C/c1ccc(OCc2ccc(Cl)cc2Cl)cc1", "Potency": "16.9 µM (active)"}, {"smiles": "CCC[C@H]1CCCC/C=C\\CCCC(=O)OCCN1C(=O)OC(C)(C)C", "Potency": "inactive"}, {"smiles": "Cc1noc(/C=C/N(C)C)c1S(=O)(=O)N1CCCC(C(=O)Nc2cccc(F)c2)C1", "note": "(centres undefined)", "Potency": "inactive"}, {"smiles": "CCN(CC)CCCNC(=O)c1cn(C)c2ccc(S(=O)(=O)N(C)C3CCCCC3)cc2c1=O", "Potency": "inactive"}, {"smiles": "Cc1cccc(CC(=O)N2CC(=O)Nc3ccc(F)cc3C2c2ccccc2)c1", "note": "(centres undefined)", "Potency": "inactive"}, {"smiles": "COc1cccc(NC(=O)c2nn(C34CC5CC(CC(C5)C3)C4)cc2[N+](=O)[O-])c1", "Potency": "inactive"}, {"smiles": "COc1cccc(-c2nc(CS(=O)(=O)CC(=O)N3CCN(c4cc(C)ccc4C)CC3)c(C)o2)c1", "Potency": "inactive"}, {"smiles": "COc1ccc(OCCn2cc(C(=O)C3CCCCC3)c3ccccc32)cc1", "Potency": "inactive"}, {"smiles": "CCNc1nc(SCCOc2ccccc2)nc(N(C)C)n1", "Potency": "inactive"}, {"smiles": "Cc1ccc(S(=O)(=O)c2c(Nc3cccc(Cl)c3)sc(C(=O)c3ccc4c(c3)OCO4)c2N)cc1", "Potency": "inactive"}, {"smiles": "Cc1cccc(OCCNC(=O)CSc2ccc(C(F)(F)F)cc2[N+](=O)[O-])c1", "Potency": "inactive"}, {"smiles": "O=C(Nc1nsc(-c2ccccc2)n1)c1ccncc1", "Potency": "19 µM (active)"}, {"smiles": "Cc1csc(NC(=O)NC2(C(F)(F)F)Oc3ccccc3O2)n1", "Potency": "inactive"}, {"smiles": "S=c1[nH]nc(/C=C/c2ccccc2)o1", "Potency": "26.9 µM (active)"}, {"smiles": "CCOc1ccc(NC(=O)Nc2cc(C)ccc2OC)cc1", "Potency": "2.69 µM (active)"}, {"smiles": "O=C(COc1ccc(Cl)cc1)Nc1ccc2c(c1)OCO2", "Potency": "19 µM (active)"}, {"smiles": "CC(OC(=O)CN1C(=O)c2ccccc2C1=O)C(=O)c1ccccc1", "note": "(centres undefined)", "Potency": "inactive"}, {"smiles": "N#CCC(=O)N/N=C/c1cn(Cc2ccc3ccccc3c2)c2ccccc12", "Potency": "inactive"}]}]}
